Assay outcomes: PubChem BioAssay, several laboratories
PP1 counter: PP1-alpha phosphatase inhibitors, primary screen, counter-screen for PP5 inhibitor project, biochemical, fluorescence, OMFP substrate, single point | purified PP1alpha | inhibition, % at 6.7 µM | actives 0.9% (n = 320,000) | AID 2235, 2010;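 active means inhibition above the mean inhibition of all tested compounds plus 3 SD, computed separately for each screening campaign, cut at about 15% in these data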
Target sequence (P62136 whole entry, looked up): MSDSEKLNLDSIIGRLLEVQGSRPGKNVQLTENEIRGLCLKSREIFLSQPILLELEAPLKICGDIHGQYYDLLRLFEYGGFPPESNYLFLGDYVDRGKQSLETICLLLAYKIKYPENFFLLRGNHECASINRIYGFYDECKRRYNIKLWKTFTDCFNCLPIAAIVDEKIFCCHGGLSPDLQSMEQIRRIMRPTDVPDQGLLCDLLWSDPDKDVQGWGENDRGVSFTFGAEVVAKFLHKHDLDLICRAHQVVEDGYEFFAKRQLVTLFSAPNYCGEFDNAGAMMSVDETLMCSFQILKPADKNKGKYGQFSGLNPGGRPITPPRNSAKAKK
Beta apoptosis: inhibitors of cytokine-induced beta cell apoptosis, primary screen, luminescence; INS-1E cytokine-induced death, ATP luminescence, 48 h; percent of positive-control rescue, neutral wells zero; protection from apoptosis, % (no concentration beside the values); actives 0.8% (n = 300,000); AID 435005, 2010;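 active means Every replicate reaches about 75%, or at least half do and their mean reaches it too, limit read from the data; inconclusive means At least half of replicates reach the limit but their mean does not; inactive means Under half of replicates reach the limit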;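 further: higher means more ATP so stronger rescue from cytokine killing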
Calb FLC: C. albicans growth inhibition with fluconazole, primary screen, CaCi-2 strain, Alamar Blue fluorescence | C. albicans CaCi-2 (fluconazole-resistant clinical isolate) + fluconazole, 48 h | growth inhibition, % (test concentration not listed) | actives 0.57% (n = 300,000) | AID 1979, 2009;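 active means growth inhibition above about 58% in most replicates, limit read from the data, passing the limit was not always enough; inconclusive means exactly half the replicates above a set limit; inactive means most replicates below a set limit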;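 further: all wells also contain fluconazole at 8 µg/ml as a sub-toxic cotreatment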
CSC inhib: cancer stem cell viability inhibitors, primary screen, luminescence. cancer stem cell-like cells viability. inhibition, % at 7.5 µM. actives 1.1% (n = 300,000). AID 2717, 2010; in the data active means inhibition above about 75%; inconclusive means no clear call, values can overlap the other calls; tested in HMLE shEcad cells
PP5 inh: PP5 phosphatase inhibitors, primary screen, biochemical, fluorescence. actives 0.18% (n = 320,000). inhibition, % at 6.7 µM. purified PP5c, OMFP substrate fluorescence. Serine/threonine-protein phosphatase 5 (Homo sapiens), P53041;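 active means inhibition above the campaign's mean inhibition across all tested compounds plus 3 SD, cut at about 9.5% in these data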
Mdm2 MdmX PPI: inhibitors of human Mdm2-MdmX association, primary screen, cell-based, luminescence, split luciferase, SaOS-2, uHTS. Protein Mdm4 (Homo sapiens) + E3 ubiquitin-protein ligase Mdm2 (Homo sapiens), …. SaOS-2 split-luciferase Mdm2/MdmX complementation. inhibition, % at 8 µM. actives 3% (n = 330,000). AID 485346, 2010;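 active means inhibition of at least 50% at 8 µM in the primary screen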
Mdm2 MdmX conf: Mdm2-MdmX complex disruptors, retested hits, confirmation, luminescence, single concentration. AID 489028, 2010. actives 55% (n = 10,000). shares compounds with Mdm2 MdmX PPI. Mdm2-MdmX binding, luminescent assay. inhibition, % at 8 µM; in the data active means inhibition above about 40%
FLuc counter: full-length luciferase signal inhibition, confirmation, counter-screen for Mdm2/MdmX interaction inhibitor project, cell-based, single concentration, SaOS-2; shares compounds with Mdm2 MdmX PPI; SaOS-2 full-length luciferase counterscreen, luminescence; inhibition, % at 8 µM; actives 77% (n = 6,200); AID 504607, 2011;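 active means mean inhibition at 8 µM reaching about 37%, which flags the compound as non-specific, limit read from the data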;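 further: p53-null SaOS-2 cells with luciferase driven by a doxycycline-inducible promoter; compound on cells about two nights before reading with doxycycline added after day one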
Each line names hits and unclear results; the compound was inactive in the other large screens (follow-up assays come after a bar, where shown). The list is not random: actives were taken first. Their share in the collection is about 4.9%.

COC(=O)c1sc2nc(CSc3ccc(Br)cc3)[nH]c(=O)c2c1C	none
O=C(Cc1ccc(-c2ccccc2)cc1)Nc1ccccn1	Mdm2 MdmX PPI 69 | Mdm2 MdmX conf 55 | FLuc counter 62
O=C(O)c1cc2ccccc2c(N=Nc2cccnc2)c1O	Mdm2 MdmX PPI 61 | Mdm2 MdmX conf inactive
Cc1cc(C)n(-c2ccc(S(=O)(=O)N3CCCC3)cc2[N+](=O)[O-])n1	none
COc1ccc(-c2coc3cc4oc(=O)cc(-c5ccccc5)c4cc23)cc1F	Mdm2 MdmX PPI 84 | Mdm2 MdmX conf 58 | FLuc counter 55
COc1cccc2sc(Nc3nnc(-c4cccs4)o3)nc12	none
CCSc1nc2ccccc2n1C(=O)/C=C/c1ccc(OC)c(OC)c1	Calb FLC inconclusive, Mdm2 MdmX PPI 100 | Mdm2 MdmX conf 99 | FLuc counter 54
CCN(CC)S(=O)(=O)c1cccc(C(=O)N/N=C(\C)c2ccc(O)cc2O)c1	Mdm2 MdmX PPI 73 (no result: Beta apoptosis, CSC inhib) | Mdm2 MdmX conf 57 | FLuc counter 106
O=C(Cn1c(COc2ccccc2)nc2ccccc21)Nc1cc(Cl)ccc1Cl	Mdm2 MdmX PPI 89 | Mdm2 MdmX conf 71 | FLuc counter 104
CNC(=S)NCc1ccc2[nH]c3c(c2c1)CCCC3	none
Cc1nc2ccccn2c1C(=O)/C=C/c1cccc([N+](=O)[O-])c1	Beta apoptosis 102, CSC inhib 88, Mdm2 MdmX PPI 99 | Mdm2 MdmX conf 97 | FLuc counter inactive
O=C(CCSc1ccc(F)cc1)NNC(=O)c1ccc([N+](=O)[O-])cc1	none (no result: Calb FLC, CSC inhib)
O=C(NC1CCCc2c1cnn2-c1cc(F)cc(F)c1)c1ccccn1 (stereo not drawn)	none
COc1c(OC(C)=O)ccc(/C=C/c2ccc3cccc(OC)c3n2)c1[N+](=O)[O-]	none (no result: Beta apoptosis, CSC inhib)
C#CC[N+](C)(C)CCCCCCCCCCCC	Beta apoptosis 101.4, Calb FLC 78.8, Mdm2 MdmX PPI 84.3 | Mdm2 MdmX conf 80.4 | FLuc counter 36.6
Oc1ccc(Nc2nc3ccccc3nc2Nc2ccc(O)cc2)cc1	CSC inhib 77.9, Mdm2 MdmX PPI 100.4 (no result: Beta apoptosis) | Mdm2 MdmX conf inactive
COc1ccc(CCN2CCC(Nc3nc4ccccc4n3Cc3ccc(F)cc3)CC2)cc1	Mdm2 MdmX PPI 99 (no result: Calb FLC) | Mdm2 MdmX conf 91 | FLuc counter 47
Nc1nc(/C=C/c2cccnc2)nc(-c2ccccc2O)n1	Mdm2 MdmX PPI 76 | Mdm2 MdmX conf 73 | FLuc counter 64
O=C(CCN1C(=O)/C(=C/c2cccs2)SC1=S)N1CCCCC1	Mdm2 MdmX PPI 68 | Mdm2 MdmX conf 52 | FLuc counter 45
O=C(O)c1nn(CC(=O)N2CCC(Cc3ccccc3)CC2)c(=O)c2ccccc12	none
C=CCn1cccc(C(=O)Nc2cc(OC)ccc2OC)c1=O	none (no result: CSC inhib)
Cc1ccc(S(=O)(=O)N/N=C\c2cn(CC(N)=O)c3ccccc23)cc1C	Mdm2 MdmX PPI 52 | Mdm2 MdmX conf inactive
Clc1ccc(-n2nnnc2-c2cnc3ccccc3c2-c2ccccc2)cc1	none
C=CCN1C(=O)N(c2ccccc2)C(=O)C1CC(=O)Nc1ccc(OC)cc1 (stereo not drawn)	none
Cc1cc(Cl)c2oc(C(=O)N3CCN(c4ccncc4)CC3)c(C)c2c1	CSC inhib 83, Mdm2 MdmX PPI 90 | Mdm2 MdmX conf 51 | FLuc counter 57
O=C(C1=C[C@@H](c2csc3ccccc23)C[C@@H](OCc2ccc(CO)cc2)O1)N1CCN(Cc2ccc3c(c2)OCO3)CC1	PP1 counter 16, Mdm2 MdmX PPI 54 | Mdm2 MdmX conf 46 | FLuc counter 53
Cc1ccc(C(C)C)c(OCC(=O)NNC(=O)C(C(C)C)N2C(=O)c3ccccc3C2=O)c1 (stereo not drawn)	none
COc1cc2c(cc1NC(=S)Nc1cccc3ccccc13)oc1ccccc12	none
CN(Cc1c(C(=O)N/N=C/c2cccs2)nnn1-c1nonc1N)c1ccccc1	none (no result: Calb FLC)
CCOC(=O)c1sc2ncn(CC(=O)Nc3cc(C)on3)c(=O)c2c1C	Mdm2 MdmX PPI 55 (no result: Beta apoptosis, Calb FLC, CSC inhib) | Mdm2 MdmX conf inactive
NC(=O)C1CCN(C(=O)c2ccc(-c3ccccc3Cl)o2)CC1	none (no result: Calb FLC)
CN1CCN(c2ccc(Cl)cc2NC(=O)c2ccc(S(=O)(=O)N3CCCCCC3)cc2)CC1	Mdm2 MdmX PPI 67 | Mdm2 MdmX conf inactive | FLuc counter 72
COc1ccc(NC(=O)Cc2ccc(-c3ccccc3)cc2)cn1	Mdm2 MdmX PPI 51.9 | Mdm2 MdmX conf 54.5 | FLuc counter 62.0
CCc1ccccc1NC(=O)C1CCCN1C(=O)Nc1ccc(C)cc1 (stereo not drawn)	none
COc1cc(OC)c2cc(C(=O)N/N=C/c3cccc(OC)c3O)[nH]c2c1	Beta apoptosis 97, CSC inhib 125, Mdm2 MdmX PPI 69 | Mdm2 MdmX conf 62 | FLuc counter inactive
COc1cc(/C=C(/C#N)c2nc3ccccc3[nH]2)ccc1OCc1ccc(C(=O)O)o1	none
COc1cc(C(=O)NC(C)CCn2cccn2)ccc1OC1CCN(C(C)=O)CC1 (stereo not drawn)	none
Cc1[nH]c(=O)[nH]c(=O)c1/C=N/NC(=O)[C@H](C)N	none
COCc1nnc(NC(=O)c2ccc(S(=O)(=O)N(CC(C)C)CC(C)C)cc2)o1	none
COc1ccc(/C=C(/NC(=O)c2ccc(C)cc2)C(=O)N2CCCC2)cc1OC	none
Cc1ccc(C(=O)O/N=C(\N)c2ccc(Br)cc2)cc1	Mdm2 MdmX PPI 98 | Mdm2 MdmX conf inactive
COc1ccccc1N/C(N)=N/c1nc(C)cc(C)n1	none
Cn1c(SCC(=O)Nc2cc(Cl)cc(Cl)c2)nnc1-c1ccc2nonc2c1	Mdm2 MdmX PPI 71 | Mdm2 MdmX conf inactive
COc1ccccc1-c1cc(C(F)(F)F)nc(S(=O)(=O)CCCC(=O)N2CCOCC2)n1	CSC inhib 82, Mdm2 MdmX PPI 97 | Mdm2 MdmX conf 98 | FLuc counter inactive
Clc1cccc(Cl)c1CSc1nnc(-c2ccncc2)s1	Mdm2 MdmX PPI 78 | Mdm2 MdmX conf inactive
FC(F)(F)c1ccccc1-n1ccnc1	none (no result: Calb FLC)
